In article PMC5700166:
Changes are numbered by the printed parent chain.

Key:
Test in all cases: protein-binding microarray (PBM); PBM: ~300 nM protein, 6 mM HEPES pH 7.8, 80 mM KCl, 0.5 mM EDTA, 0.5 mM EGTA, 6% glycerol, 35 ng/ul poly-dIdC, 1% milk, 1 h, room temperature; Ap Aiptasia and Nv Nematostella (sea anemones) / Co Capsaspora / Aq Amphimedon (sponge) / Dm Drosophila / Hu human; RHD is the Rel homology domain; high values mean tight binding
Conditions in all cases: dsDNA, one strand shown
GST-Ap-NF-kB RHD = biological target: T1, GST-Ap-NF-kB RHD (Exaiptasia pallida (Aiptasia), UniProt A0A913YAJ5 2-422)
T1 sequence: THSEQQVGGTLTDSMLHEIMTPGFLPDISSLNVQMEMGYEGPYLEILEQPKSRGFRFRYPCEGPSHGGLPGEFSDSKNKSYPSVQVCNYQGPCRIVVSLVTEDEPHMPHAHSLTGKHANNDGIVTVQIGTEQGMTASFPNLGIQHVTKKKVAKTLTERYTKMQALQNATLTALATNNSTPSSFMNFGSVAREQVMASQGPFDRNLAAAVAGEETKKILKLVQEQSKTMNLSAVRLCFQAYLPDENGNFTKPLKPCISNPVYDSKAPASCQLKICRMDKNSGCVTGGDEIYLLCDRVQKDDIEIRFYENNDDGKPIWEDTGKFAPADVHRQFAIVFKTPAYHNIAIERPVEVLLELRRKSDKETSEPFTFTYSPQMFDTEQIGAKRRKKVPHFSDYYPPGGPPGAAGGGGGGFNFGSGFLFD

[1] = biological target: T2, GST-Nv-NF-kB (Cys allele) (Nematostella vectensis, UniProt E5G601 2-411)
T2 sequence: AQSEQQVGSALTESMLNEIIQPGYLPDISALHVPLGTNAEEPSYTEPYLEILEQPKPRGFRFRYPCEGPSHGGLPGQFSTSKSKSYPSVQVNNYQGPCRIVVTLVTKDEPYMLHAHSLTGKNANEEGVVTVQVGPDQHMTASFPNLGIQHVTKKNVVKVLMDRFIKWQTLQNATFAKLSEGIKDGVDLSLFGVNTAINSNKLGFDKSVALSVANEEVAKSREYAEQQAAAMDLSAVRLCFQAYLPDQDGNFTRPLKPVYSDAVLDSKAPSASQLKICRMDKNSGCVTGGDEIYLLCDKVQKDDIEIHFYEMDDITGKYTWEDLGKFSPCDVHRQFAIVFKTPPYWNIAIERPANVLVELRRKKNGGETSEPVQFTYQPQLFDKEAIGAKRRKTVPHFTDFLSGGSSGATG

[2] = biological target: T3, GST-Nv-NF-kB (Ser allele) (Nematostella vectensis, UniProt A7UNT2 2-411)
T3 sequence: T2 sequence with Q21R, C66S, S207N, E215Q, V217A, E225K, A268E, D399E

GST-Co-NF-kB = biological target: T4, GST-Co-NF-kB (Capsaspora owczarzaki, UniProt F1ARL5 200-546)
T4 sequence: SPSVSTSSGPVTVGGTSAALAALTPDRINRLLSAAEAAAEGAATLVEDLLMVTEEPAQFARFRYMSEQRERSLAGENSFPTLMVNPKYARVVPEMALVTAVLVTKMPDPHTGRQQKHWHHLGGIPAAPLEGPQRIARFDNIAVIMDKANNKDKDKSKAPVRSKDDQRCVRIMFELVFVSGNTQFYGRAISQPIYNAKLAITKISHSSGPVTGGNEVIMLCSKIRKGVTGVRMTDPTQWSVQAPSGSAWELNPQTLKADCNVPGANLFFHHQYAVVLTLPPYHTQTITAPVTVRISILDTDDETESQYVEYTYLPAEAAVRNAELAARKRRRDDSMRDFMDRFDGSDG

GST-Dm-Relish = biological target: T5, GST-Dm-Relish (Drosophila melanogaster, UniProt Q94527 99-473)
T5 sequence: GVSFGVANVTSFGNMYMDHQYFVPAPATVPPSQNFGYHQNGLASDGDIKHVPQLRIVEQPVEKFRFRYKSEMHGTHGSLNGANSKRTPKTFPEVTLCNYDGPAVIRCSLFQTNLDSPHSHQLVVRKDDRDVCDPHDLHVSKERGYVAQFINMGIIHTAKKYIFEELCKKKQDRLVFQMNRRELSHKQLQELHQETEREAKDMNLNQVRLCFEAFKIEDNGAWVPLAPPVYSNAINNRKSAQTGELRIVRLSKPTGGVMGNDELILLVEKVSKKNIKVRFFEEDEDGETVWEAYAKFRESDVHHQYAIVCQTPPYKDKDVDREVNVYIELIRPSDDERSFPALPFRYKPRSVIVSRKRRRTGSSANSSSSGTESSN

GST-Aq-NF-kB = biological target: T6, GST-Aq-NF-kB (Amphimedon queenslandica, UniProt A9Y5G7 2-389)
T6 sequence: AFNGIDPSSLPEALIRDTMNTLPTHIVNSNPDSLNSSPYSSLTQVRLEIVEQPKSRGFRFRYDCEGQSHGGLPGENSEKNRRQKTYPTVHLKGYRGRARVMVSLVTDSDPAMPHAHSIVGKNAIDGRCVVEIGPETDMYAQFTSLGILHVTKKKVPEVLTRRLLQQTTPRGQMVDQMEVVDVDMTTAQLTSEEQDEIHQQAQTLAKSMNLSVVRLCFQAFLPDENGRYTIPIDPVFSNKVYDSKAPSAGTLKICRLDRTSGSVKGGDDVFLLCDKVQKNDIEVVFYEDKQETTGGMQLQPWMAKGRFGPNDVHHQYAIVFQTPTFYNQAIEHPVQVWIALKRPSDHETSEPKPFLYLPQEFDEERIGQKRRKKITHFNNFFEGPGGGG

GST-Hu-p50 = GST-Hu-p50 (Homo sapiens, UniProt P19838 7-356)
Sequence of GST-Hu-p50 (P19838 7-356): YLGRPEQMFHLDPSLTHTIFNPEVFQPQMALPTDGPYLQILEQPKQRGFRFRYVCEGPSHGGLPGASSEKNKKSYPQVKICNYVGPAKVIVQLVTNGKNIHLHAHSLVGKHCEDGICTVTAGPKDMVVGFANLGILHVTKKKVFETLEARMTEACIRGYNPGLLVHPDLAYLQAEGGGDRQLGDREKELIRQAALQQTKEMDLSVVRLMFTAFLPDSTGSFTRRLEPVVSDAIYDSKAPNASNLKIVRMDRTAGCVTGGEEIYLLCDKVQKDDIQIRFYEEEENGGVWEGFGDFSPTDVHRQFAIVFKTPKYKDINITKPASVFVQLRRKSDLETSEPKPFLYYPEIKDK

Sequence	binding signal (GST-Ap-NF-kB RHD)	binding signal [1]	binding signal [2]	binding signal (GST-Co-NF-kB)	binding signal (GST-Dm-Relish)	binding signal (GST-Aq-NF-kB)	binding signal (GST-Hu-p50)
CCGATTAACATCAGGACTCCCCCTGATGTTAATCGGGTCTTGATTCGCTTGACGCTGCTG	8.82 z-score	7.17 z-score	6.45 z-score	4.97 z-score	8.9 z-score	9.21 z-score	6.59 z-score
CCGATTAACATCAGGAAGCCCCATGATGTTAATCGGGTCTTGATTCGCTTGACGCTGCTG	4.01 z-score	4.13 z-score	2.15 z-score		5.38 z-score	4.02 z-score	3.77 z-score
CCGATTAACATCAGAAAGTCCCATGATGTTAATCGGGTCTTGATTCGCTTGACGCTGCTG	5.73 z-score	7.09 z-score	6.43 z-score		6.06 z-score	5.57 z-score	4.63 z-score
CCGATTAACATCAGGGAGTCACCTGATGTTAATCGGGTCTTGATTCGCTTGACGCTGCTG	3.25 z-score	1.16 z-score	1.39 z-score		8.86 z-score	3.63 z-score	1.96 z-score
CCGATTAACATCAGGCAAGCCCCTGATGTTAATCGGGTCTTGATTCGCTTGACGCTGCTG	2.62 z-score	2.83 z-score	1.38 z-score		2.46 z-score	5.11 z-score	3.36 z-score
CCGATTAACATCAGGCCATTCCCTGATGTTAATCGGGTCTTGATTCGCTTGACGCTGCTG	1.39 z-score	2.63 z-score	1.77 z-score		2.6 z-score	4.37 z-score	1.79 z-score
CCGATTAACATCAGGGGCTTCACTGATGTTAATCGGGTCTTGATTCGCTTGACGCTGCTG	3.16 z-score	3.35 z-score	2.69 z-score		7.68 z-score	4.89 z-score	4.01 z-score
CCGATTAACATCAGGGAAAAATATGATGTTAATCGGGTCTTGATTCGCTTGACGCTGCTG	3.68 z-score	5.51 z-score	7.16 z-score	5.79 z-score	2.03 z-score	5.19 z-score	4.2 z-score
CCGATTAACATCACGCAAATCCCTGATGTTAATCGGGTCTTGATTCGCTTGACGCTGCTG	2.1 z-score	1.61 z-score	1.22 z-score		1.24 z-score	2 z-score	1.33 z-score
CCGATTAACATCAAGGTGTTTCCTGATGTTAATCGGGTCTTGATTCGCTTGACGCTGCTG	1.56 z-score	1.48 z-score	1.39 z-score		1.91 z-score	2.48 z-score	3.43 z-score
CCGATTAACATCAAAATGTCCCCTGATGTTAATCGGGTCTTGATTCGCTTGACGCTGCTG	6.81 z-score	6.47 z-score	7.12 z-score	5.57 z-score	6.24 z-score	5.89 z-score	5.58 z-score
CCGATTAACATCACGGGATTTCGTGATGTTAATCGGGTCTTGATTCGCTTGACGCTGCTG	1.77 z-score	1.88 z-score	1.43 z-score		3.68 z-score	1.91 z-score	2.12 z-score
CCGATTAACATCAGAAAAACCCCTGATGTTAATCGGGTCTTGATTCGCTTGACGCTGCTG	7.98 z-score	8.56 z-score	7.56 z-score	2.03 z-score	9.4 z-score	7.67 z-score	7.6 z-score
CCGATTAACATCAGGAATCCCCATGATGTTAATCGGGTCTTGATTCGCTTGACGCTGCTG	8.61 z-score	8.08 z-score	7.76 z-score	3.4 z-score	9.13 z-score	6.35 z-score	6.22 z-score
CCGATTAACATCAAAGATTCCCCTGATGTTAATCGGGTCTTGATTCGCTTGACGCTGCTG	8.13 z-score	10.5 z-score	11.7 z-score	8.45 z-score	7.42 z-score	7.27 z-score	6.66 z-score
CCGATTAACATCAAAATTCCCCCTGATGTTAATCGGGTCTTGATTCGCTTGACGCTGCTG	10.1 z-score	11.6 z-score	13.3 z-score	11.3 z-score	9.16 z-score	9.32 z-score	8.09 z-score
CCGATTAACATCAAAAAGCCCCTTGATGTTAATCGGGTCTTGATTCGCTTGACGCTGCTG	7.33 z-score	9.57 z-score	7.49 z-score		8.7 z-score	7.9 z-score	6.72 z-score
CCGATTAACATCAGGTAATTTTATGATGTTAATCGGGTCTTGATTCGCTTGACGCTGCTG	1.38 z-score	3.29 z-score	5.66 z-score		3.58 z-score	2.95 z-score	4.06 z-score
CCGATTAACATCAGGGTTTCACCTGATGTTAATCGGGTCTTGATTCGCTTGACGCTGCTG	1.51 z-score	1.95 z-score	1.23 z-score		5.71 z-score	3.71 z-score	2.5 z-score
CCGATTAACATCAGAGAAGCCCCTGATGTTAATCGGGTCTTGATTCGCTTGACGCTGCTG	4.39 z-score	5.41 z-score	4.05 z-score		3.44 z-score	5.35 z-score	4.67 z-score
CCGATTAACATCAAGGGAACCCCTGATGTTAATCGGGTCTTGATTCGCTTGACGCTGCTG	5.4 z-score	3.13 z-score	1.95 z-score		9.38 z-score	5.18 z-score	3.12 z-score
CCGATTAACATCAGGGACTTCTATGATGTTAATCGGGTCTTGATTCGCTTGACGCTGCTG	5.47 z-score	6.35 z-score	7.05 z-score		3.93 z-score	5.24 z-score	5.28 z-score
CCGATTAACATCAAGGAAGTCCCTGATGTTAATCGGGTCTTGATTCGCTTGACGCTGCTG	5.76 z-score	5.94 z-score	5.82 z-score		7.11 z-score	5.83 z-score	4.82 z-score
CCGATTAACATCAAATTTTCCCCTGATGTTAATCGGGTCTTGATTCGCTTGACGCTGCTG	7.95 z-score	9.83 z-score	12.2 z-score	11.6 z-score	5.18 z-score	7.36 z-score	6.86 z-score
CCGATTAACATCACGGGAAAACCTGATGTTAATCGGGTCTTGATTCGCTTGACGCTGCTG	4.2 z-score	4.49 z-score	5.49 z-score	5.1 z-score	4.62 z-score	5.78 z-score	3.46 z-score
CCGATTAACATCAGGGTTTTTAGTGATGTTAATCGGGTCTTGATTCGCTTGACGCTGCTG	2.02 z-score	1.3 z-score	2.09 z-score		2.9 z-score	2.58 z-score	1.99 z-score
